Results from PubChem BioAssay AID2537 (National Center for Advancing Translational Sciences (NCATS), 2010).
Records with an inconclusive call do not appear. Activity calls are given as the source filed them. Calls follow the shape of the dose curve; as a rule, active = well fitted inhibition curve with a large enough effect; inconclusive = small, poorly fitted or top-dose-only effect; inactive = no such curve, though single readings can be large or run the other way.

What follows are molecules tested against Polyunsaturated fatty acid lipoxygenase ALOX15B (Homo sapiens) (UniProt O15296) (assay: Confirmation qHTS Assay for Inhibitors of 15-hLO-2 (15-human lipoxygenase 2)). Details: purified 15hLO-2, xylenol orange hydroperoxide absorbance; series mostly up to 57.1 µM; activity change, negative = inhibition: at the top concentration.
Chain of Polyunsaturated fatty acid lipoxygenase ALOX15B (Homo sapiens) (O15296 whole entry, looked up): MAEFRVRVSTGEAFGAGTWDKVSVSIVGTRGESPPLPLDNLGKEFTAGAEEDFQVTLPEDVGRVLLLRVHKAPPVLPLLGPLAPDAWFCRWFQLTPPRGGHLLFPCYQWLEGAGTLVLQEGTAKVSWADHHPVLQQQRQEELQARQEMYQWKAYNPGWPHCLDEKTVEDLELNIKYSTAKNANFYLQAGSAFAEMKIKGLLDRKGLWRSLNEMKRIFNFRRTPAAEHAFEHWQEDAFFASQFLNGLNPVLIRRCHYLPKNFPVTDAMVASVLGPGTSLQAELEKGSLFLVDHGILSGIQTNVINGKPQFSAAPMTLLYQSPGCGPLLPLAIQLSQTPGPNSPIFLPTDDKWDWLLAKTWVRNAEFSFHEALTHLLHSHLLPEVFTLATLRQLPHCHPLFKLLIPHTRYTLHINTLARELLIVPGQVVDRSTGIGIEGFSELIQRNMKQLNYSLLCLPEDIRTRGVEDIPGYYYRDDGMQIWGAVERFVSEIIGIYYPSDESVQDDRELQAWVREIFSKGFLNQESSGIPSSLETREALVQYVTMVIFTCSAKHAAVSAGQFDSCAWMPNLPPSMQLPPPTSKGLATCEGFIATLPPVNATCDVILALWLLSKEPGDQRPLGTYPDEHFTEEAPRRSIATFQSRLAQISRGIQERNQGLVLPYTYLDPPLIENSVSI
Procedure: Human lipoxygenase 15hLO-2 is a member of the closely related lipoxygenase family of enzymes which catalyze the site-specific oxidation of arachidonic acid to various hormone precursor molecules and as such is a candidate for drug development in a variety of disease areas, such as cancer and inflammation. Inhibition of 15hLO-2 activity was screened by utilizing arachidonic acid as a substrate. The extent of hydroperoxide product formation was measured by a secondary chromogenic reaction in which xylenol orange (XO, Sigma-Aldrich, cat. number 39,818-7) reacts with the ferric ions produced from the reaction between the hydroperoxide and ferrous ions. The Fe(III)-XO complex is characterized with red-shifted absorbance at 560 nm. A purified preparation of human 15hLO-2 was supplied by Professor Ted Holman, University of California, Santa Cruz. NIH Molecular Libraries Screening Centers Network [MLSCN] NIH Chemical Genomics Center [NCGC] MLSCN Grant: MH081283-01A1 PI Name: Holman, T.R., University of California, Santa Cruz
Assay Protocol: Buffer: 25 mM Hepes pH 7.5, 0.01% Triton X-100. Reagents/Controls: Buffer in columns 3 and 4 as negative control (no enzyme). Substrate solution: 45 uM arachidonic acid (Sigma-Aldrich, St. Louis, MO) final concentration dispensed throughout the plate. Enzyme: 50 nM 15hLO-2 final concentration in columns 1, 2, 5-48. Column 1 is neutral (100% activity). Column 2 contained pin-transferred titration of NDGA (nordihidroguaiaretic acid, Sigma-Aldrich, N 5023, top concentration 10 mM in DMSO, then 1:2 dilution in duplicate). (Dilution factor: 23 nL into 4 uL.) Chromogenic detection reagent (divalent iron/xylenol orange, Fe-XO): 200 uM xylenol orange plus 300 uM ferrous ammonium sulfate prepared freshly in 50 mM sulfuric acid. Assay Steps: Three uL of enzyme were dispensed to 1536-well Greiner black clear bottom plates. Compounds and controls (23 nL) were transferred via Kalypsys PinTool. The plates were incubated for 15 min at room temperature, and then 1 uL of substrate solution was added to start the reaction. After room temperature incubation for 90 minutes, 4 uL of Fe-XO solution was added to each well followed by a short spin (1000 rpm, 15 sec) and the plates were then incubated for 30 min. The absorbance at 405 and 573 nm were measured using ViewLux (Perkin-Elmer) High-throughput CCD imager and absorbance protocol settings. The 573-to-405 absorbance ratio was used to compute reaction progress.

Activity change, negative = inhibition, inactive:
Cc1c(N/C=C/C(=O)c2cccs2)c(=O)n(-c2ccccc2)n1C -9.11%
O=C(Nc1cccc(F)c1)N1CCCC2(CCN(C(=O)c3ccco3)CC2)C1 -1.77%
O=C(C1=C(O)C(=O)N(Cc2ccco2)C1c1cccnc1)c1cc2ccccc2o1 (stereo not given) 8.4%
COc1ccccc1CNc1ncncc1-c1ccoc1 -18.2%
N=c1c(C(=O)NC2CCCC2)cc2c(=O)n3ccccc3nc2n1C1CCCC1 -11.1%
COc1ccc(OC)c(NC(=O)NC2(C(F)(F)F)Oc3ccccc3O2)c1 -24.4%
Cc1cccc(NC(=O)CSC(N)=O)c1C -20.6%
Oc1ccc2ccccc2c1CNc1cnc2ccccc2c1 -10.2%
Cc1csc(-c2coc3cc(O)cc(C)c3c2=O)n1 -3.97%
Nc1cc(-c2ccncc2)c[nH]c1=O -15.4%
O=C(Cc1cc(=O)[nH][nH]1)N/N=C/C=C/c1ccccc1 14.5%
COc1cccc(-c2nc(NC3CCNCC3)c3ccccc3n2)c1 11.1%
CCC(=O)N(Cc1cc(=O)[nH]c2ccccc12)C1CCCCC1 -23.5%
Cc1cc(Nc2nnnn2-c2ccccc2)n(-c2ccc(Cl)cc2)n1 -4.85%
Oc1ccc(CNc2ccccc2)c2cccnc12 -35.6%
CN(C)/C=C/C(=O)c1ccc(Cl)cc1 -5.09%
CCOc1ccc(NS(=O)(=O)c2ccc3[nH]cc(C(=O)N(CC)CC)c(=O)c3c2)cc1 -2.5%
Cc1ccc(OCC(=O)Nc2ccc(N3CCCC3)cc2)cc1C 3.37%
Cc1cccc(CNc2ncnc3ccc(-c4ccc5c(c4)OCO5)cc23)c1 7.52%
O=c1c(-c2ccc3c(c2)OCCO3)coc2cc(O)cc(O)c12 -10.2%
O=C(CC1C(=O)N(c2ccc(Cl)cc2)C(=S)N1CCc1ccncc1)Nc1ccc(F)cc1 (stereo not given) 5.96%
CC(=O)[C@@H]1[C@@H]2C(=O)N(Cc3ccccc3)C(=O)[C@@H]2C2c3ccccc3C=CN21 (stereo not given in full) 4.37%
CCCCn1c(Cc2ccccc2)n[nH]c1=S -28.7%
O=C(Nc1nc2n(n1)C(c1ccccc1)CC(c1ccc(Cl)cc1)N2)c1ccco1 (stereo not given) 20.6%
NC(=O)c1cccc2c3c([nH]c12)CCCC3 -5.98%
CCOC(=O)c1c(NC(=O)CN2CCOCC2)sc2c1CCCC2 -3.97%
CCOC(=O)c1ccc(N2CSC3=C(C#N)C(c4ccc(OC)cc4OC)CC(=O)N3C2)cc1 (stereo not given) -12%
CN(C)CCC(=O)c1ccc(Cl)cc1 -28.3%
COc1ccc(C(C[N+](=O)[O-])c2c(-c3ccccc3)cc3ccccn23)c(OC)c1 (stereo not given) -11%
COCCSc1ccccc1C(=O)NCc1ccco1 -8.59%
COc1cccc(-c2nccc(NCc3ccccc3OC)n2)c1 -34.6%
O=C(Nc1nnc(-c2ccccc2)o1)c1ccc(Cl)cc1 19.4%
CCCC(=O)NC(c1ccco1)c1cc(Cl)c2cccnc2c1O (stereo not given) 9.81%
COc1ccc(NC(=O)CSc2nc(O)cc(=O)n2-c2ccccc2OC)cc1 -4.58%
OC1(c2cccc(C(F)(F)F)c2)CCN(c2ncnc3c2[nH]c2ccc(F)cc23)CC1 -11.8%

Potency, active:
c1csc(C2Nc3cccc4cccc(c34)N2)c1 12.6 µM
Cc1ccc(SCCNC(=S)Nc2ccc(C)c(C)c2)cc1 25.1 µM
CC1=CC(C)(C)Nc2ccc(OC(=O)CN3C(=O)c4cccc5cccc(c45)C3=O)cc21 12.6 µM
CC1=NOC(=O)/C1=C\c1ccc(-c2cccc(Cl)c2)o1 4.47 µM
Cc1cc(/C=N/NC(=O)Cn2c3ccccc3c(=O)c3ccccc32)c(C)n1-c1ccccc1 7.08 µM
